Compounds with a hit are over-represented: about 1.8% of the library has one in this group of screens.
NPR1 activator – GC-A (human) enzyme activation | P16066 | HEK293 GC-A cells, cGMP TR-FRET, EC30 ANP; 0% at EC30 ANP, 100% saturating ANP | activation, % at 10 µM | actives 0.14% (n = 370,000) | AID 1671463; in the data active = activation above about 40%
NPR2 activator – GC-B (human) receptor activation; P20594; HEK293-GC-B cells, CNP EC30, cGMP TR-FRET; 0% at EC30 CNP, 100% saturating CNP; activation, % at 10 µM; actives 0.11% (n = 370,000); AID 1920062;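 active = activation at 10 µM reaching about 35% in either raw or pattern-adjusted values, limit read from the data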
Exocytosis inh – lytic granule exocytosis inhibition; inhibition, % at 10 µM; actives 0.66% (n = 360,000); TALL-104 LAMP-1 surface exposure, flow cytometry; cells stimulated with thapsigargin and PMA; AID 651702;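 active = inhibition above about 55%, limit read from the data; inconclusive = no clear call, values can overlap the other calls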
Myeloid diff 2 – compounds promoting myeloid differentiation | ER-HoxA9 myeloid progenitors, lysozyme-GFP differentiation, flow cytometry | calls only at 10 µM | actives 1% (n = 360,000) | AID 624256;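 active = normalized GFP-positive differentiation at or above the plate's own cutoff, the solvent-only control mean plus 3 SD; inconclusive = no clear call, values can overlap the other calls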;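 also: cells exposed to compound for four days before flow analysis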
* = called active by the depositor; i = inactive; ? = inconclusive; · = not tested or not shown; + = active, no number.

SMILES	NPR1 activator	NPR2 activator	Exocytosis inh	Myeloid diff 2
O=c1ccsn1Cc1ccccc1	36	19	95*	?
COc1ccc(N2CCN(CC(=O)Nc3ccccc3C(=O)NC(C)c3ccccc3)CC2)cc1 (centres undefined)	-3	4	12	+
O=[N+]([O-])c1cc2no[n+]([O-])c2cc1N1CCCCC1	42*	20	7	·
CC(C)N(C(=O)[C@H]1C[C@H](CC(=O)NC(C)(C)C)C(=O)N2CCc3c([nH]c4cc(-c5ccco5)ccc34)[C@]12C)C(C)C	0	2	8	i
N#Cc1cc(N2CCCCC2)c([N+](=O)[O-])cc1C#N	-5	-10	-2	i
CCCCc1ccc(-c2csc(/C(C#N)=C\c3ccco3)n2)cc1	-3	-8	-1	+
CN1C(=O)/C(=N/OC(=O)c2ccccc2)c2ccccc21	1	-4	87*	i
CC[n+]1c(/C=C/Nc2ccccc2)oc2ccc(OC)cc21	-4	4	-3	+
CN(CC(O)COc1ccccc1F)C1CCCCC1 (centres undefined)	-3	3	-2	i
O=S(=O)(c1ccc(Cl)s1)N1CCC(c2cn3ccccc3n2)CC1	-4	-6	·	·
CC1CC(C)CN(S(=O)(=O)c2ccc(C(=O)N3CCCC3)cc2)C1 (centres undefined)	0	3	1	+
Cc1cn([C@H]2C[C@H](O)[C@@H](CNCc3ccc(Oc4cc(-n5cccn5)ncn4)cc3)O2)c(=O)[nH]c1=O	3	3	0	i
COC(=O)c1sc2cc([N+](=O)[O-])cc(SCC(C)C)c2c1N	-3	-6	1	+
CC[C@]12c3[nH]c4ccc(Cl)cc4c3CCN1C(=O)[C@@H](CC(=O)NCCCn1ccnc1)C[C@@H]2C(=O)N1CCN(C(=O)C2CC2)CC1	0	-1	4	i
CCOC(=O)Cc1nn2c(=O)cc(C)nc2s1	2	0	3	+
CC(=O)Nc1ccc(-c2csc(NC(=O)Cc3cccc(F)c3)n2)cc1	3	-1	17	i
C=CC[n+]1c(/C=C2\C=Cc3cc(C)ccc3N2CC)ccc2ccccc21	-27	-2	40	?
CCS(=O)(=O)N1N=C(c2cccc(NS(C)(=O)=O)c2)CC1c1ccc(C)cc1 (centres undefined)	1	-6	-4	+
CC(C)C[C@H](NC1(C(=O)NC2CCCCC2)CCN(C(=O)OC(C)(C)C)CC1)C(=O)NCCc1c[nH]c2ccccc12	-1	2	·	·
O=C(NCc1ccccc1)OCCCN1C(=O)CCC12CCCCC2	-1	1	·	·
Cc1nc(NCc2ccco2)c2c(C)c(C)sc2n1	4	3	-3	?
CC(=O)N1CCN(c2nc3ccc(Br)cc3s2)CC1	8	-7	8	i
O=C(O)Cc1ccc2c(c1)Cc1cccnc1O2	3	0	2	i
Cc1cccc(C(=O)N2CCC(=O)N([C@H](COCc3cccc(C(F)(F)F)c3)Cc3ccccc3)CC2)c1	-6	-7	38	i
O=C(/C(=C/c1ccncc1)n1ccnc1)c1ccc(Cl)cc1Cl	-1	-11	·	·
SMILES	NPR1 activator	NPR2 activator	Exocytosis inh	Myeloid diff 2
CCOC(=O)N(C)[C@H]1C[C@H]2c3[nH]c4ccccc4c3CCN2C(=O)[C@H]1[C@H](C)O	3	10	·	·
Cc1ccc(C)c(S(=O)(=O)N2CCN(C(=O)C3CCN(c4ncnc5sc(C)c(C)c45)CC3)CC2)c1	-1	3	2	+
c1ccc(-c2nc(-n3nc4ccccc4n3)nc3ccccc23)cc1	-8	-13	65*	i
CCCCNS(=O)(=O)/C=C/c1cc2c(cc1CNC(=O)OC(C)(C)C)OCO2	-5	1	·	·
CCOC(=O)/C(C#N)=C/C=C1\C=Cc2ccccc2N1CC	12	-2	0	+
O=C(OCCCCSc1nnc(-c2cccc3ccccc23)o1)c1ccc(F)cc1	-3	-6	·	·
Cn1c(=O)[nH]c(=O)c2c1nc(N1CCN(Cc3ccccc3)CC1)n2CCSc1ncccn1	-3	-8	-1	+
CC(=O)N1C2=CCCC3CCCCC23c2ccccc21 (centres undefined)	-3	4	-1	+
CCN1C(=O)c2cccc3c(NC(=O)c4ccc(S(=O)(=O)N(C)C)cc4)ccc1c23	29	42*	1	i
Cc1ccc(C2NC(=S)NC3=C2C(=O)CCC3)cc1 (centres undefined)	5	7	7	i
COc1ccccc1-c1ccc([C@@H]2C[C@H]3[C@H](CON3C)CN2CC2CCCCC2)cc1	1	4	·	·
COC(=O)c1cc2ccccc2c(-c2c(OC)c(C(=O)OC)cc3ccccc23)c1OC	-11	-13	-4	+
CC(=O)Nc1cc(-c2ccc(F)cc2)cn2c(-c3ccc(F)c(Cl)c3)cnc12	-5	3	1	i
Cc1ccc(C)c(C(C)NC(=S)NCc2ccc(F)cc2)c1 (centres undefined)	-8	-10	-4	?
CC(=O)Nc1cccc(-c2ccnc3c2CC(C(=O)NCc2cccc(Cl)c2)O3)c1 (centres undefined)	-2	6	17	+
C[C@@H](NCCCn1ccc(NC(=O)OCc2ccccc2)nc1=O)c1cccc2ccccc12	-3	-7	2	i
CCOc1ccccc1N1CCN(C(=O)/C=C/c2cccc([N+](=O)[O-])c2)CC1	-1	-1	0	+
CCCCNS(=O)(=O)/C=C/c1ccc(OC)cc1CNC(=O)OC(C)(C)C	-5	4	·	·
O=C(c1nn2c(C(F)(F)F)cc(-c3cccs3)nc2c1Cl)N1CCCc2ccccc21	2	-2	4	+
CC(C)(C)N1Cc2nnn(Cc3ccccc3)c2-c2ccccc2S1(=O)=O	-4	2	·	·
COc1ccc2c(n1)Sc1nc3ccccc3nc1N2	13	12	62*	+
Cc1ccc2cccc(NC(=S)NC(=O)c3ccnn3C)c2n1	0	-4	0	+
Nc1nc(N)c2nc(-c3ccccc3)c(N)nc2n1	10	-3	-2	+
CN1C[C@@H]2C[C@@H](C3=Cc4cc(Cl)ccc4OC3)N3CCC[C@@]23C1=O	3	4	-7	i
CC(=O)N(c1ccccc1)c1ccc([N+](=O)[O-])cc1[N+](=O)[O-]	-3	-2	-4	+
Cc1cccc(C(=O)Nc2nc3ncccn3c2-c2ccc(F)cc2)c1	-1	-3	·	·
COc1cccc(-c2c(-c3cc(OC)cc(OC)c3)n(C)c3ccc(-c4cnc(OC)nc4)cc23)c1	5	4	-8	i
CCOc1ccc2nc(N3CCC(C(=O)N4CCN(C(=O)c5ccco5)CC4)CC3)sc2c1	·	·	1	i
COCCNC(=O)/C(C#N)=C/c1cccc(/C=C(\C#N)C(=O)NCCOC)c1	42*	25	3	i

Source: PubChem (several laboratories)
